# Data: the supplement of paper PMC10037445
# In all, about 2,900 compounds were measured (“NF-kB SEAP reporter activity, fold change vs agonist alone”: median about 0.99, highest 2% from about 2.6 on). This excerpt belongs to a sample that is enriched for the highest values.
# How the values were obtained:
# RAW-Dual [1] = assay: NF-kB SEAP reporter activity, fold change vs agonist alone; higher = enhanced NF-kB activity
# Summary of the method: (§1)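 Cytotoxic wells were those whose IncuCyte confluency was below 70% of agonist controls in both mask sets. The cells were RAW-Dual macrophages at 50,000 cells/well in DMEM on 384-well plates, dosed with 50 nL of library stock by pin tool, stimulated with a PRR agonist 1 h later, and kept at 37 °C, 5% CO2 for 20 hours. IRF and NF-κB reporter activity, as fold change over agonist-alone wells, came from supernatant read by QuantiLuc luminescence and QuantiBlue absorbance, respectively.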
# RAW-Dual [2] = assay: NF-kB SEAP reporter activity, fold change vs agonist alone; cytotoxicity flag (confluency mask): not cytotoxic; higher = enhanced NF-kB activity
# Summary of the method: as §1
# RAW-Dual [3] = assay: NF-kB SEAP reporter activity, fold change vs agonist alone; cytotoxicity flag (confluency mask): cytotoxic (confluency <70% of control); higher = enhanced NF-kB activity
# Summary of the method: as §1
# [4] = library stock concentration (final ~1000-fold dilution): 10 mM, cytotoxicity flag (confluency mask): not cytotoxic, agonist: Imiquimod (TLR7) […]
# [5] = library stock concentration (final ~1000-fold dilution): 10 mM, cytotoxicity flag (confluency mask): not cytotoxic, agonist: MPLA (TLR4) […]
# [6] = agonist: ODN 1826 (TLR9) 0.5 ug/mL
# [7] = agonist: Pam2CSK4 (TLR2/6) 0.1 ug/mL
# [8] = agonist: Pam3CSK4 (TLR2/1) 0.1 ug/mL
# [9] = library stock concentration (final ~1000-fold dilution): 2 mM, cytotoxicity flag (confluency mask): not cytotoxic, agonist: Imiquimod (TLR7) […]
# [10] = library stock concentration (final ~1000-fold dilution): 2 mM, cytotoxicity flag (confluency mask): not cytotoxic, agonist: MPLA (TLR4) […]
# [11] = library stock concentration (final ~1000-fold dilution): 10 mM, cytotoxicity flag (confluency mask): cytotoxic (confluency <70% of control), agonist: Imiquimod (TLR7) […]
# [12] = library stock concentration (final ~1000-fold dilution): 10 mM, cytotoxicity flag (confluency mask): cytotoxic (confluency <70% of control), agonist: MPLA (TLR4) […]
structure (smiles),measurement,setting,value
c1ccc(C(c2ccccc2)N2CCN(Cc3ccc4c(c3)OCO4)CC2)cc1,NF-kB SEAP reporter activity,RAW-Dual [1]; [4],1.19
same,NF-kB SEAP reporter activity,RAW-Dual [1]; [5],0.686
c1ccc(C(c2ccccc2)N2CCN(Cc3ccc4c(c3)OCO4)CC2)cc1 (library stock concentration (final ~1000-fold dilution): 10 mM),NF-kB SEAP reporter activity,RAW-Dual [2]; agonist: LPS (TLR4) 0.1 ug/mL,0.717
same,NF-kB SEAP reporter activity,RAW-Dual [2]; [6],0.728
same,NF-kB SEAP reporter activity,RAW-Dual [2]; [7],1.38
same,NF-kB SEAP reporter activity,RAW-Dual [2]; [8],0.699
O=c1ncnc2[nH][nH]cc1-2 (library stock concentration (final ~1000-fold dilution): 10 mM),NF-kB SEAP reporter activity,RAW-Dual [2]; agonist: LPS (TLR4) 0.1 ug/mL,0.941
same,NF-kB SEAP reporter activity,RAW-Dual [2]; [6],1.03
same,NF-kB SEAP reporter activity,RAW-Dual [2]; [7],1.06
same,NF-kB SEAP reporter activity,RAW-Dual [2]; [8],1.16
O=c1ncnc2[nH][nH]cc1-2,NF-kB SEAP reporter activity,RAW-Dual [1]; [4],0.925
same,NF-kB SEAP reporter activity,RAW-Dual [1]; [5],1.08
C=C(C)C1CCC2(C)CCC3(C)C(CCC4C5(C)CCC(O)C(C)(C)C5CCC43C)C12 (configuration not stated) (library stock concentration (final ~1000-fold dilution): 2 mM),NF-kB SEAP reporter activity,RAW-Dual [2]; agonist: LPS (TLR4) 0.1 ug/mL,1.25
same,NF-kB SEAP reporter activity,RAW-Dual [2]; [6],0.949
same,NF-kB SEAP reporter activity,RAW-Dual [2]; [7],1.06
same,NF-kB SEAP reporter activity,RAW-Dual [2]; [8],0.917
C=C(C)C1CCC2(C)CCC3(C)C(CCC4C5(C)CCC(O)C(C)(C)C5CCC43C)C12 (configuration not stated),NF-kB SEAP reporter activity,RAW-Dual [1]; [9],1
same,NF-kB SEAP reporter activity,RAW-Dual [1]; [10],1.05
CC(C)COCC(CN(Cc1ccccc1)c1ccccc1)N1CCCC1.Cl.O (configuration not stated) (library stock concentration (final ~1000-fold dilution): 10 mM),NF-kB SEAP reporter activity,RAW-Dual [3]; agonist: LPS (TLR4) 0.1 ug/mL,0.71
same,NF-kB SEAP reporter activity,RAW-Dual [3]; [6],1.2
same,NF-kB SEAP reporter activity,RAW-Dual [3]; [7],0.673
same,NF-kB SEAP reporter activity,RAW-Dual [3]; [8],1.09
CC(C)COCC(CN(Cc1ccccc1)c1ccccc1)N1CCCC1.Cl.O (configuration not stated),NF-kB SEAP reporter activity,RAW-Dual [1]; [11],0.745
same,NF-kB SEAP reporter activity,RAW-Dual [1]; [12],1.24
CC(Oc1ccc2[nH]nc(/C=C/c3cnn(CCO)c3)c2c1)c1c(Cl)cncc1Cl (configuration not stated),NF-kB SEAP reporter activity,RAW-Dual [1]; [11],0.251
same,NF-kB SEAP reporter activity,RAW-Dual [1]; [12],0.215
CC(Oc1ccc2[nH]nc(/C=C/c3cnn(CCO)c3)c2c1)c1c(Cl)cncc1Cl (configuration not stated) (library stock concentration (final ~1000-fold dilution): 10 mM),NF-kB SEAP reporter activity,RAW-Dual [3]; agonist: LPS (TLR4) 0.1 ug/mL,0.225
same,NF-kB SEAP reporter activity,RAW-Dual [3]; [6],0.187
same,NF-kB SEAP reporter activity,RAW-Dual [3]; [7],0.0607
same,NF-kB SEAP reporter activity,RAW-Dual [3]; [8],0.139
CC1(c2nc3c(C(N)=O)cccc3[nH]2)CCCN1 (configuration not stated) (library stock concentration (final ~1000-fold dilution): 10 mM),NF-kB SEAP reporter activity,RAW-Dual [2]; agonist: LPS (TLR4) 0.1 ug/mL,1.14
same,NF-kB SEAP reporter activity,RAW-Dual [2]; [6],0.972
same,NF-kB SEAP reporter activity,RAW-Dual [2]; [7],0.955
same,NF-kB SEAP reporter activity,RAW-Dual [2]; [8],0.991
CC1(c2nc3c(C(N)=O)cccc3[nH]2)CCCN1 (configuration not stated),NF-kB SEAP reporter activity,RAW-Dual [1]; [4],1.05
same,NF-kB SEAP reporter activity,RAW-Dual [1]; [5],0.99
C=CC(=O)Nc1cc(Nc2nccc(-n3cc(CN(C)C)c(-c4ccccc4)n3)n2)c(OC)cc1N1CCOCC1 (library stock concentration (final ~1000-fold dilution): 2 mM),NF-kB SEAP reporter activity,RAW-Dual [2]; agonist: LPS (TLR4) 0.1 ug/mL,1.37
same,NF-kB SEAP reporter activity,RAW-Dual [2]; [6],0.945
same,NF-kB SEAP reporter activity,RAW-Dual [2]; [7],0.927
same,NF-kB SEAP reporter activity,RAW-Dual [2]; [8],1.01
C=CC(=O)Nc1cc(Nc2nccc(-n3cc(CN(C)C)c(-c4ccccc4)n3)n2)c(OC)cc1N1CCOCC1,NF-kB SEAP reporter activity,RAW-Dual [1]; [9],1.12
same,NF-kB SEAP reporter activity,RAW-Dual [1]; [10],1.02
